HP1b chromo inh = inhibitors of HP1-beta chromodomain binding to methylated histone tails; AID 540317; Potency, µM (highest dose often 114 µM), usual class: inhibitors; P83916; 0.56% of 390,000 active; AlphaScreen HP1-beta / biotin-H3K9me3 peptide binding; further: nearly all actives have a fitted effect of over 70% in size
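HP1-beta protein (50 nM final) preincubated 30 min at room temperature with biotinylated H3(1-18)K9me3 peptide (50 nM) in PBS pH 7.4, 0.01% Tween-20, then compound added for 30 min. AlphaScreen streptavidin donor/nickel chelate acceptor beads (10 ug/mL final), 30 min dark, luminescence read.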
G9a block = G9a (human) methyltransferase inhibition. 8.8% of 350,000 active. G9a H3K9 monomethylation, AlphaScreen, 2 h. AID 504332. Q96KQ7. Potency, µM (top dose mostly 102 µM), most hits filed as inhibitors; further: nearly all actives have a fitted effect of over 75% in size
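Signal arises when biotinylated H3K9 peptide, once monomethylated, bridges streptavidin donor and antibody-captured acceptor beads. Enzyme at 20 nM was preincubated 15 min with test compounds; peptide 500 nM and SAM 20 uM then reacted for 2 h.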
Sfp inh = Sfp phosphopantetheinyl transferase inhibition. Biochemical Sfp PPTase activity, qHTS. 3.5% of 310,000 active. Q9F4F7. AID 1490. Potency, µM, actives largely listed as inhibitors;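 further: the enzyme is Sfp with the accession as filed and its product quenches rhodamine fluorescence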
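With Hepes-Na pH 7.6 buffer containing 10 mM MgCl2, Sfp (15 nM) modified BHQ-2-YbbR (12.5 uM) using rhodamine-CoA (5 uM). Two reads 30 minutes apart at 525/598 nm yielded each well's rate.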
BAZ2B inh = inhibitors of human BAZ2B bromodomain | AID 504333 | AlphaScreen BAZ2B-H3K14Ac peptide displacement | 4.4% of 360,000 active | Potency, µM (top dose mostly 114 µM), most hits filed as inhibitors; further: nearly all actives have a fitted effect of over 60% in size
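Inhibition is scored as reduced AlphaScreen emission. The BAZ2B/b-H3(5-23)K14Ac complex (50 nM each) in PBS pH 7.4, 0.01% Tween-20 meets compound (up to 110 uM) for 30 min at RT before bead addition.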
JMJD2A Tudor = JMJD2A Tudor domain (human) inhibition; 4.4% of 390,000 active; AlphaScreen JMJD2A-Tudor / H3K4me3 peptide binding; O75164; Potency, µM (top dose mostly 114 µM), actives largely listed as inhibitors; further: nearly all actives have a fitted effect of over 50% in size
Each line names hits and unclear results; the compound was inactive in the other large screens. Sampled rows, rich in hits. Any-hit rate of the full collection: about 12%. The call rests on the fitted dose curve; in most records, active means well fitted curve in the direction sought with a large enough effect; inconclusive means small, poorly fitted or top-dose-only effect, or another doubt; inactive means no such curve, though single readings can be large; an effect the other way counts as inactive or inconclusive.

Cc1ccc(NC(=O)CN2C(=O)S/C(=C\c3cc(Cl)c(OCC(=O)O)c(Cl)c3)C2=O)cc1	HP1b chromo inh 20µM, G9a block 39.8µM, Sfp inh 50.1µM, BAZ2B inh 39.8µM, JMJD2A Tudor 44.7µM
Cc1cc(C)cc(NC(=O)C2CCCN(S(=O)(=O)c3cccc4nsnc34)C2)c1 (configuration not stated)	none (no result: Sfp inh, BAZ2B inh)
N#C/C(=C/C1=C(N2CCOCC2)C(=C/c2ccccc2)/CC1)C(=O)Nc1ccccc1F	HP1b chromo inh 5.01µM, JMJD2A Tudor 10µM (no result: G9a block, Sfp inh, BAZ2B inh)
CCC(=O)Nc1nc2ccccc2n1CCN1CCOCC1	G9a block inconclusive, JMJD2A Tudor 3.2µM (no result: BAZ2B inh)
Cc1ccc(-c2nc(CS(=O)CC(=O)NCCCc3ccccc3)c(C)o2)cc1 (configuration not stated)	G9a block inconclusive
FC(F)(F)c1cc(CO[C@@H]2CCCN[C@@H]2c2ccccc2)cc(C(F)(F)F)c1	none (no result: Sfp inh)
COc1ccc(NC(=O)CN(C)C(=O)c2ccccc2Sc2ncnc3sc(C)c(C)c23)cc1	G9a block 35µM (no result: Sfp inh)
CC/C(=N\NC(=S)Nc1cccc(C)c1)c1ccccc1	HP1b chromo inh inconclusive, G9a block inconclusive, BAZ2B inh inconclusive, JMJD2A Tudor 50µM
CCOC(=O)C1=C(C)N(CCCCCC(=O)O)C(=O)NC1c1ccc(Br)cc1 (configuration not stated)	G9a block 50µM, JMJD2A Tudor inconclusive
CC1=C(C)C(C)=C(C#N)C(=C(C#N)C#N)N1	G9a block 39.8µM, BAZ2B inh inconclusive
Cc1ccc(S(=O)(=O)N(C)CCCC(=O)Nc2ccc(F)cc2)cc1	none (no result: BAZ2B inh)
O=C(COC(=O)CCc1c[nH]c(=O)[nH]1)Nc1cccc(Cl)c1	G9a block 40µM
CN(C)C1C(=O)C(C(N)=O)C(=O)C2(O)C(=O)C3C(=O)c4c(O)ccc(Cl)c4C(O)C3CC12 (configuration not stated)	G9a block 16µM (no result: HP1b chromo inh, BAZ2B inh, JMJD2A Tudor)
COc1ccccc1C(=O)C1CCCN(C(=O)c2cn3cc(Cl)ccc3n2)C1 (configuration not stated)	G9a block 28.2µM
Cc1ccc2nc(Cl)c(/C=N/Nc3ccc(C(=O)O)cc3)cc2c1	G9a block 50µM, BAZ2B inh inconclusive
Cc1cccc(C)c1NC(=O)c1nc(SC(C)C)ncc1Cl	none (no result: Sfp inh)
COc1cccc(CNC(=O)C2=C(C)C(=O)OC23CCCCCC3)c1	none (no result: Sfp inh)
CCC1CCCCN1C(=O)COc1cc(=O)n(C)c2ccccc12 (configuration not stated)	none
COC(=O)C1=C(C)NC(=O)/C1=C\c1cccs1	none
O=C(NNc1nc(-c2ccc(Br)cc2)cs1)c1ccco1	G9a block 28.2µM
COc1ccc(Cc2nnc(NC(=O)CSc3ccc(Cl)cc3)s2)cc1OC	none (no result: HP1b chromo inh, JMJD2A Tudor)
C/C(=N\NC(=O)c1cc(C)nc2ccccc12)c1ccncc1	none (no result: G9a block)
O=C(O)CCCN(Cc1cccc(Br)c1)S(=O)(=O)c1ccc(Br)cc1	Sfp inh 79.4µM
Cc1ccc(-c2nc(CS(=O)(=O)CC(=O)N3CCN(c4cccc(C)c4C)CC3)c(C)o2)cc1	none (no result: Sfp inh)
Cc1ccc(NC(=O)c2cc3c(-c4ccccc4)nn(-c4ccccc4)c3s2)cc1	none (no result: Sfp inh)
NC(=O)c1ccc(NC(=O)CCCc2nc(-c3ccccc3Cl)no2)cc1	G9a block 50µM
CCN(C(=O)CSc1nc2ccc([N+](=O)[O-])cc2s1)c1c(N)n(Cc2ccccc2)c(=O)[nH]c1=O	none (no result: G9a block, Sfp inh, BAZ2B inh)
COc1ccc(CN2CCNC(=O)C2CC(=O)N2CCCN(C(C)=O)CC2)c(OC)c1 (configuration not stated)	none
COC(=O)c1ccc2[nH]c3c(c2c1)CC(C)CC3 (configuration not stated)	BAZ2B inh 25.1µM, JMJD2A Tudor inconclusive (no result: G9a block)
COc1ccc(/C(C)=N/NC(=S)NCCc2ccccc2)cc1	BAZ2B inh 25µM, JMJD2A Tudor inconclusive
CN(CCCC(=O)Nc1ccccc1F)S(=O)(=O)c1ccc(F)cc1	none
OC(c1ccccc1)c1nc2ccccc2n1Cc1c(F)cccc1Cl (configuration not stated)	none (no result: Sfp inh)
CC(=O)OC1CC[C@]2(C)C(CC(OC(C)=O)[C@]3(C)C2CC[C@@]2(C)C(c4ccoc4)OC(=O)C4O[C@]432)C1(C)C (some centres not stated)	none (no result: HP1b chromo inh, BAZ2B inh, JMJD2A Tudor)
COc1ccc(CCNC(=O)c2ccc3c(c2)ncn3-c2ccc(C(C)C)cc2)cc1OC	G9a block inconclusive, JMJD2A Tudor inconclusive (no result: Sfp inh)
C=CCOc1ccccc1/C=N/NC(=O)Cc1ccc(C)cc1	none
Cc1ccc(/C=C2/NC(=O)N(c3ccccc3)C2=O)o1	Sfp inh 25µM, BAZ2B inh 56µM
Cc1ccc(NC(=S)/C(=C(\[O-])c2ccc(Cl)s2)[n+]2cccc(CO)c2)cc1C	HP1b chromo inh inconclusive, G9a block 44.7µM, Sfp inh 25.1µM, JMJD2A Tudor 50.1µM
COc1ccc(CCNC(=O)C2CCN(c3ncnc4c3nc3n4CCCCC3)CC2)c(OC)c1	none (no result: Sfp inh)
CCN1C(=NCCc2c[nH]c3ccccc23)N[C@@H](c2ccccc2)[C@H](C(=O)OC)[C@H]1C	G9a block 79.4µM, BAZ2B inh inconclusive, JMJD2A Tudor inconclusive
COC(=O)CCC(=O)OC1(C)C(=O)C2=CN(CCCCO)C(c3ccc(OC)cc3)=CC2=C(Br)C1=O (configuration not stated)	G9a block 35.5µM, BAZ2B inh inconclusive (no result: HP1b chromo inh, JMJD2A Tudor)
CCN(CC)CCNC(=O)c1ccc(-c2nc(CS(=O)(=O)c3ccc(C)cc3)c(C)o2)cc1	G9a block inconclusive (no result: Sfp inh)
C#CCOCCOCCOCCNc1nc(N2CCOCC2)nc(N2CCN(C(=O)[C@H](CCC(=O)O)n3cc(C(N)[C@H](C)CC)nn3)CC2)n1 (some centres not stated)	JMJD2A Tudor 39.8µM
Cc1ccccc1NC(C)C(=O)N/N=C/c1ccccc1OCc1cccc(Br)c1 (configuration not stated)	none
Cc1cccc(-c2nc(CN3CCCC(C(=O)NCCc4ccc(Cl)cc4)C3)c(C)o2)c1 (configuration not stated)	G9a block inconclusive, BAZ2B inh 56µM, JMJD2A Tudor inconclusive (no result: Sfp inh)
Cc1cc(F)ccc1S(=O)(=O)Nc1cc2c(C(=O)O)c(C)oc2c2ccccc12	JMJD2A Tudor inconclusive (no result: Sfp inh)
CCc1ccccc1NC(=S)N(Cc1cccc(C)c1)c1cccnc1	none
CCOc1ccc(OCC)c(NC(=O)Cn2cccc2)c1	none
CCc1nn2c(=O)cc(COC(=O)CNC(=O)c3ccccc3)nc2s1	none (no result: Sfp inh)
CCOc1cc(/C=C(\C#N)C(N)=O)cc(CSc2ccccc2)c1O	none (no result: HP1b chromo inh, G9a block, BAZ2B inh, JMJD2A Tudor)
COc1ccc(N2CCN(C(=O)CCC(=O)N3Cc4ccccc4Oc4ncccc43)CC2)cc1	BAZ2B inh 40µM (no result: G9a block)

High-throughput results (PubChem)
